From PubChem BioAssay (NCI)
About 79,000 compounds went through this panel and 15% of them were active in at least one assay; those are over-represented in the sample as a whole. The source made the active and inactive calls. Cut-off read from the data, not from the text of the source: active = growth inhibition above about 70%; inactive = the rest.

Experiments:
[1] = NCI Yeast Anticancer Drug Screen. Data for the rad52 strain (AID 147);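 note: 0% = growth of vehicle-treated control cultures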; conditions: S. cerevisiae rad52 mutant growth inhibition, hits give high values
How it was run: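 Here a repair-compromised yeast strain receives each compound; its growth is then quantified and normalised to vehicle-only controls.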

[2] = NCI Yeast Anticancer Drug Screen. Data for the wt1 strain (AID 149);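 note: 0% = growth of vehicle-treated wt1 cultures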; conditions: S. cerevisiae wt1 strain (SPY 50644) growth inhibition, hits give high values
How it was run: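 Readout: yeast growth inhibition, normalised to vehicle controls, in the wt1 strain exposed to test compounds.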

[3] = NCI Yeast Anticancer Drug Screen. Data for the rad50EPP+ strain (AID 151);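 note: 0% = growth of vehicle-treated control cultures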; conditions: S. cerevisiae rad50 mutant strain, hits give high values
How it was run: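 Read-out is yeast growth inhibition relative to vehicle; cells used were the rad50EPP+ strain.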

[4] = NCI Yeast Anticancer Drug Screen. Data for the mgt1 strain (AID 153); conditions: S. cerevisiae mgt1 mutant growth inhibition, hits give high values
How it was run: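 Measured: inhibition of mgt1 yeast growth by compound, normalized to vehicle-treated cultures.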

[5] = NCI Yeast Anticancer Drug Screen. Data for the rad50 strain (AID 155);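 note: 0% = growth of vehicle-only cultures of the same strain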; conditions: S. cerevisiae rad50 strain growth inhibition, hits give high values
How it was run: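 Compounds were tested on a yeast strain with an engineered DNA damage repair alteration; the reported value is growth inhibition normalised to vehicle treatment.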

[6] = NCI Yeast Anticancer Drug Screen. Data for the mec2-1 strain (AID 157); conditions: S. cerevisiae mec2-1 strain, hits give high values
How it was run: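 Using mec2-1 yeast: add compound, measure growth, express inhibition versus vehicle-treated cultures.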

[7] = NCI Yeast Anticancer Drug Screen. Data for the rad14 strain (AID 159);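 note: 0% = growth of vehicle-treated control cultures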; conditions: S. cerevisiae rad14 strain growth inhibition, hits give high values
How it was run: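 Compound-treated yeast with a defined DNA-repair lesion; growth inhibition normalised to vehicle-treated cultures.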

[8] = NCI Yeast Anticancer Drug Screen. Data for the sgs1 mgt1 strain (AID 161);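 note: 0% = growth of cultures given vehicle only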; conditions: S. cerevisiae sgs1 mgt1 strain, hits give high values
How it was run: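 Percent growth inhibition was derived by comparing compound-exposed mutant yeast with vehicle-exposed cultures. The strain carries alterations in DNA damage repair.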

[9] = NCI Yeast Anticancer Drug Screen. Data for the CLN2oe strain (AID 163);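 note: 0% = growth of vehicle-only control cultures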; conditions: S. cerevisiae CLN2oe strain, hits give high values
How it was run: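 Whole-cell yeast growth assay. A strain engineered for altered cell-cycle control received compound, and inhibition relative to vehicle-treated cultures was recorded.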

[10] = NCI Yeast Anticancer Drug Screen. Data for the cln2 rad14 strain (AID 165);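 note: 0% = growth equal to vehicle treated cultures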; conditions: S. cerevisiae cln2 rad14 strain, hits give high values
How it was run: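 Yeast strain cln2 rad14, bearing defects in cell cycle control and DNA repair, serves as the test system; values reflect growth inhibition compared with vehicle.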

[11] = NCI Yeast Anticancer Drug Screen. Data for the bub3 strain (AID 167); conditions: S. cerevisiae bub3 mutant strain, hits give high values
How it was run: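 Growth of a checkpoint-deficient yeast mutant is measured after compound exposure. Values represent inhibition relative to vehicle.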

[12] = NCI Yeast Anticancer Drug Screen. Data for the wt2 strain (AID 169);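 note: 0% = growth of vehicle-treated yeast cultures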; conditions: S. cerevisiae wt2 strain growth inhibition, hits give high values
How it was run: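 Treated yeast vs. vehicle-treated yeast: growth inhibition determined.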

[13] = NCI Yeast Anticancer Drug Screen. Data for the mlh1 strain (AID 171);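 note: 0% = growth of vehicle-treated control cultures of the same strain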; conditions: S. cerevisiae mlh1 strain growth inhibition, hits give high values
How it was run: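 A yeast strain with a defined genetic lesion serves as the test organism. Cultures receive compound or vehicle, and growth is measured.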

[14] = NCI Yeast Anticancer Drug Screen. Data for the sgs1 strain (AID 173);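 note: 0% = growth of vehicle-only control cultures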; conditions: S. cerevisiae sgs1 mutant, hits give high values
How it was run: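 A genetically defined yeast mutant is incubated with the test compound, and its growth is compared to that of the same strain given vehicle.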

[15] = NCI Yeast Anticancer Drug Screen. Data for the mlh1 rad18 strain (AID 175); conditions: S. cerevisiae mlh1 rad18 strain growth inhibition, hits give high values
How it was run: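 Steps: expose repair-defective yeast to compound; measure growth; express inhibition against vehicle-treated controls.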

[16] = NCI Yeast Anticancer Drug Screen. Data for the rad18 strain (AID 177); conditions: S. cerevisiae rad18 mutant growth inhibition, hits give high values
How it was run: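 Measured value is growth inhibition of a yeast strain bearing a DNA repair alteration, referenced to vehicle-treated cells.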

[17] = at 5.0 µM (retest, dose inferred, filed as 0.5)
[18] = at 50.0 µM (retest, dose inferred, filed as 5.0)

Measured: growth inhibition

O=S(=O)(CCCl)c1ccccc1Cl
active: [1]; at 33.0 µM 93% | [1]; at 100.0 µM 99% | [2]; at 33.0 µM 94% | [2]; at 100.0 µM 98% | [3]; at 33.0 µM 79% | [3]; at 100.0 µM 84% | [4]; at 33.0 µM 96% | [4]; at 100.0 µM 98% | [5]; at 33.0 µM 94% | [5]; [18] 79% | [5]; at 50.0 µM 94.2% | [5]; at 100.0 µM 98% | [6]; at 33.0 µM 83% | [6]; [18] 79% | [6]; at 50.0 µM 91.8% | [6]; at 100.0 µM 98% | [7]; at 33.0 µM 91% | [7]; at 100.0 µM 99% | [8]; [18] 87% | [8]; at 50.0 µM 90.8% | [9]; at 100.0 µM 97% | [10]; at 50.0 µM 84.3% | [11]; at 33.0 µM 94% | [11]; [18] 80% | [11]; at 50.0 µM 90.7% | [11]; at 100.0 µM 98% | [12]; at 33.0 µM 98% | [12]; at 100.0 µM 99% | [13]; at 33.0 µM 90% | [13]; at 100.0 µM 97% | [14]; at 33.0 µM 95% | [14]; at 100.0 µM 99% | [15]; [18] 81% | [15]; at 50.0 µM 90.2% | [16]; at 11.0 µM 83% | [16]; at 33.0 µM 96% | [16]; at 100.0 µM 98%
inactive: [1]; at 1.2 µM -5% | [1]; at 3.7 µM 1% | [1]; at 11.0 µM 42% | [2]; at 1.2 µM 3% | [2]; at 3.7 µM 23% | [2]; at 11.0 µM 33% | [3]; at 1.2 µM -7% | [3]; at 3.7 µM 15% | [3]; at 11.0 µM 43% | [4]; at 1.2 µM 1% | [4]; at 3.7 µM 1% | [4]; at 11.0 µM 41% | [5]; at 1.2 µM -8% | [5]; at 3.7 µM -12% | [5]; [17] -119% | [5]; at 11.0 µM 65% | [6]; at 1.2 µM 2% | [6]; at 3.7 µM 8% | [6]; [17] -36% | [6]; at 11.0 µM 19% | [7]; at 1.2 µM -2% | [7]; at 3.7 µM 11% | [7]; at 11.0 µM 45% | [8]; [17] -42% | [9]; at 1.2 µM -5% | [9]; at 3.7 µM -2% | [9]; at 11.0 µM 3% | [9]; at 33.0 µM 68% | [10]; [17] -42% | [10]; [18] 25% | [11]; at 1.2 µM -1% | [11]; at 3.7 µM 6% | [11]; [17] -59% | [11]; at 11.0 µM 38% | [12]; at 1.2 µM 8% | [12]; at 3.7 µM 32% | [12]; at 11.0 µM 64% | [13]; at 1.2 µM -10% | [13]; at 3.7 µM -1% | [13]; at 11.0 µM 27% | [14]; at 1.2 µM -5% | [14]; at 3.7 µM 0% | [14]; at 11.0 µM 64% | [15]; [17] -115% | [16]; at 1.2 µM -1% | [16]; at 3.7 µM 13%
